# Measured values: PubChem BioAssay AID624171 (National Center for Advancing Translational Sciences (NCATS), 2012)
# Among all 410,000 compounds or so, about 1,200 (0.29%) were called active. Roughly 2% stayed inconclusive and do not appear here. The call rests on the fitted dose curve; in most records, active means well fitted activation curve with a large enough effect; inconclusive means small, poorly fitted or top-dose-only effect; inactive means flat fitted curve, though single readings scatter. Shown is part of a subset that was picked to be rich in actives. Entries that show only a call come without a potency.
# Assay: qHTS of Nrf2 Activators; further: nearly all actives have a fitted effect of over 65% in size
# Conditions: AREc32 ARE-luciferase reporter (MCF7-derived line), luminescence, 24 h; series mostly up to 46.1 µM
# Source text: Many diseases have some form of oxidative stress injury and ties to inflammation, causing a host of problems for the patient. The antioxidant response element (ARE) plays an important role in alleviating the harmful effects of oxidative stress. The antioxidant response element (ARE) is a transcriptional regulatory element involved in the activation of genes coding for a number of antioxidant proteins and detoxifying enzymes. These enzymes work in concert to protect tissues from oxidative insults and chemical toxicities in human hepatocytes and immune cells. The protective effects of ARE activation are primarily triggered through Nrf2 (NF-E2-related factor) binding to and activating AREs. It is known that Nrf2 controls the production of over 250 antioxidant and detoxification proteins (Hu et al., 2006), thereby protecting tissues by increasing cellular antioxidant content and suppressing inflammatory signaling pathways. The transcription factor Nrf2 is a central link between oxidative chemicals, such as phenolic antioxidants and electrophilic compounds, and the activation of ARE. Nrf2 levels are constitutively low as a consequence of its interaction with Keap1, which targets its degradation (Zipper and Mulcahy, 2002). Electrophiles react with key cysteine residues in Keap1, releasing Nrf2 and allowing its translocation to the nucleus. Once within the nucleus, Nrf2 complexes with coactivators such as p300, and binds to the AREs to induce gene transcription of cytoprotective enzymes, resulting in the prevention of toxicity. Activation of Nrf2 protects tissues by increasing cellular antioxidant content and suppressing inflammatory signaling pathways. Identifying novel and potent Nrf2 activators by using the AREc32 cell line to detect ARE activation by small molecules will lead to the identification and development of probes to study protective pathways in multiple tissues. These specific probes are essential to study the ARE pathway, and eventually to determine whether this pathway does activate genes that could protect against a host of diseases, including cardiovascular diseases, obesity, diabetes, Alzheimer's, and Parkinson's disease.
# This project's aim is to identify novel and potent Nrf2 activators by using the AREc32 cell line to detect ARE activation by small molecules, which will lead to the identification and development of probes to study the ARE pathway.
# NIH Chemical Genomics Center [NCGC]
# NIH Molecular Libraries Probe Centers Network [MLPCN]
# Assay Submitter (PI): Curtis Klaassen, University of Kansas Medical Center
# 5 uL of 1000 cells/well of AREc32_Fluc cells are seeded into 1536-well plate in OPTI-MEM medium with 5% FBS. The plates are incubated overnight at 37 deg C with 5% CO2. Then through pin tool transfer, 23 nL of compounds are added to each well before a 24 hr incubation at 37 deg C with 5% CO2. After the addition of 2.5 uL of Steady-Glo. the plates are kept at RT for 30 min, before they are read on the ViewLux.
# Potency means the concentration at half of the fitted maximal effect.
row,SMILES,Potency
1,COc1ccc(C2C=C(C)Oc3c2c(=O)oc2ccccc32)cc1OC (stereo not given),inactive
2,N#CC1=C(N)Oc2c(c(=O)oc3ccccc23)C1c1ccccc1OC(=O)c1cccs1 (stereo not given),11.2 µM (active)
3,Cc1ccc(-n2c(/C=C/c3cccc(C(F)(F)F)c3)nc3ccccc3c2=O)cc1,inactive
4,CCNc1nc2[nH]c(=O)c3c(c2s1)OC(N)=C(C#N)C3c1cccs1 (stereo not given),inactive
5,Cc1cccc(Cn2cccc(C(=O)Nc3ccc4c(c3)OCCO4)c2=O)c1,inactive
